Screening results as filed in PubChem BioAssay.
SW480 rerep = DNA re-replication induction in SW480 cells; Potency, µM (titrated, usually from 46.1 µM), for the others: at the highest dose re-replication activation, actives largely listed as activators; AID 624297; SW480 DNA re-replication, Hoechst DNA content imaging, 48 h; actives 1.8% (n = 340,000); note: % of control where 0% means no effect; nearly all actives have a fitted effect of over 55% in size
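Readout is total intensity of Hoechst-stained nuclei, excited at 405 nm and collected at 500-530 nm. Compound treatment lasted 48 hr at 37 C in 5% CO2 before staining.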
KB-3-1 tox = kills parental KB-3-1 adenocarcinoma cells | KB-3-1 viability, CellTiter-Glo ATP luminescence, 72 h | AID 1347075 | actives 1.4% (n = 400,000) | Potency, µM (titrated, usually from 46.1 µM), usual class: cytotoxic; note: % is set by controls: 0 for no effect and ±100 for the full control effect; nearly all actives have a fitted effect of over 60% in size
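Parental KB-3-1 adenocarcinoma cells in phenol-red-free DMEM with 10% FBS were pin-treated with compounds at several concentrations, incubated 72 h at 37 °C, and viability read by CellTiter-Glo luminescence; concentration-effect curves were fitted after normalization.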
HT1080NT lethal = kills 2HG-producing HT-1080-NT fibrosarcoma cells; HT-1080-NT fibrosarcoma viability, CellTiter-Glo ATP luminescence, 48 h; Potency, µM (highest dose often 46.1 µM), for the others: at the highest dose activity, negative = less viability, usual class: cytotoxic; actives 1.6% (n = 360,000);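 note: NT is the 2HG producing partner of a matched IDH1 knockdown line; 0% = DMSO-treated cells and -100% = media-only wells without cells; nearly all actives have a fitted effect of over 55% in size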
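750 cells/well, RPMI + 5% FBS; 2 h settle, compound pin-transfer, 48 h at 37 degrees C. CellTiter-Glo 10 min RT, luminescence. Normalized to DMSO and media-only wells.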
MCF10A rereplic = inducers of DNA re-replication in MCF 10A breast cells. AID 624296. Potency, µM (titrated, usually from 46.1 µM), without a hit: at the highest dose activity, positive = re-replication, actives largely listed as activators. actives 2.9% (n = 350,000). MCF 10A DNA re-replication, Hoechst nuclear intensity, 48 h; note: % of control where 0% means no effect; nearly all actives have a fitted effect of over 50% in size
KB-V1 MDR tox = KB-V1 MDR subline cytotoxicity | KB-V1 MDR cells viability, CellTiter-Glo, 72 h | Potency, µM (highest dose often 46.1 µM), most hits filed as cytotoxic | actives 3.4% (n = 400,000); note: % is set by controls: 0 for no effect and ±100 for the full control effect; nearly all actives have a fitted effect of over 60% in size
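Potencies derive from concentration-effect curves fitted to normalized luminescence (CellTiter-Glo) of KB-V1 cells treated for 72 h at 37 degrees C in phenol-red-free DMEM containing 10% FBS.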
HT1080 IDH1KD tx = HT-1080 IDH1 knockdown cell toxicity (counter line); HT-1080 IDH1 knockdown viability, ATP luminescence, 48 h; Potency, µM (series often up to 46.1 µM), without a hit: at the highest dose activity, negative = toxicity, hits mostly cytotoxic; actives 2% (n = 360,000); AID 686971;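 note: 0% = DMSO wells and -100% = cell-free medium wells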
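Assay cells: HT-1080 with IDH1 knockdown, 750 per well, RPMI/5% FBS. Exposure: 48 h at 37 °C following 2 h pre-incubation. Read: CellTiter-Glo luminescence; fitted concentration-response, curve class assigned.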
Active calls of the source: *; i = inactive; ? = inconclusive; . = no result shown; [ ] = another dose, or the depositor's remark. Most compounds without a hit are left out; they make up all but 8% or so of the library. Calls come from the whole dose curve; as a rule, active = well fitted curve in the direction sought with a large enough effect; inconclusive = small, poorly fitted or top-dose-only effect, or another doubt; inactive = no such curve, though single readings can be large; an effect the other way counts as inactive or inconclusive. Potency is the fitted concentration of half-maximal effect.

SMILES | SW480 rerep | KB-3-1 tox | HT1080NT lethal | MCF10A rereplic | KB-V1 MDR tox | HT1080 IDH1KD tx
CN(C)c1ccc(C=c2c3ccccc3n3c2c2c([n+]3C)CCCC2)cc1 | -2% | ? | ? | ? | i | 6.5µM*
COC(=O)c1cccc(S(=O)(=O)N(Cc2ccco2)Cc2cc3cc(OC)ccc3[nH]c2=O)c1 | 4% | i | -28% | ? | 16µM* | -28%
CCOc1ccc(N2C(=O)CC(SCCN)C2=O)cc1 (stereo not drawn) | -4% | i | 7% | -188%[0.0737 µM] | i | 11%
CCOc1ccc(NS(=O)(=O)c2cnc(Cl)c(Cl)c2)cc1 | ? | ? | ? | 4.1µM* | ? | ?
Cc1ccc(NC(=O)CCc2nnc3ccc(N4CCC5(CC4)OCCO5)nn23)nc1 | 2% | i | -1% | -6% | i | 1%
CC1(C(=O)Nc2ccc3c(c2)OCO3)Cc2c(-c3cccc(C(N)=O)c3)ccnc2O1 (stereo not drawn) | . | 7.3µM* | ? | . | ? | 3.7µM*
CCCc1sc(N/N=C/c2ccccn2)nc1-c1ccc(Br)cc1 | ? | ? | 3.5µM* | ? | ? | 2.8µM*
CN(C)c1ccc(-c2nc3cnccn3c2Nc2ccc3c(c2)OCCO3)cc1 | -18% | i | 15% | 18µM* | i | 2%
COc1ccc(NC2CCCN(C(=O)c3ccc4[nH]c(C)c(C)c4c3)C2)cc1OC (stereo not drawn) | -2% | i | 0% | -50% | i | -4%
COc1ccc(Cn2ccc3nc(C)c(C(=O)NCc4ccc(C)cc4)cc3c2=O)cc1 | . | 5.2µM* | . | . | i | .
CC(=O)Nc1cccc(Oc2cc(C#N)c(C#N)cc2N2CCCCCC2)c1 | -4% | ? | ? | 7% | 23µM* | ?
CCOc1ccc(NC(=O)C2CC(=O)N3CCCN=C3S2)cc1 (stereo not drawn) | 2% | i | -5% | -1% | i | -2%
Cc1sc2nc(CN3CCOCC3)nc(N3CCOCC3)c2c1C | -2% | i | 12% | 1% | ? | 3%
CCN(CC)CCCNc1ncnc2ccccc12 | -5% | i | 1% | 11% | i | -5%
CCN(CC)C(=O)C1CCN(S(=O)(=O)c2ccc3c(c2)CCCN3C(C)=O)CC1 | . | i | . | . | i | .
O=C(CCCN1C(=O)/C(=C\c2cccs2)SC1=S)Nc1ccc(C(=O)O)cc1 | 15% | i | -20% | 26% | i | -8%
COC(=O)c1ccc(C2N=C(c3cccs3)CC(c3ccccc3O)N2)cc1 (stereo not drawn) | ? | i | ? | 18µM* | i | ?
CC1CCC(C(C)C)C(OC(=O)c2ccccc2O)C1 (stereo not drawn) | -4% | . | . | -4% | . | .
O=C(COC(=O)c1ccccc1Cc1ccccc1)Nc1ccc(SC(F)F)cc1 | ? | i | 6% | 26µM* | ? | 1%
COc1ccccc1NC(=O)N1CCC(C(=O)c2ccc(F)cc2)CC1 | -7% | i | 20% | 26% | 21µM* | -4%
NNC(=O)CSc1c(-c2ccccc2)c2cc(Cl)ccc2[nH]c1=O | -8% | i | -2% | 11% | i | -2%
COc1ccc(S(=O)(=O)N2CCCCCC2)cc1NC(=O)Cc1cc(OC)c(OC)c(OC)c1 | -57% | i | 1% | 8% | 2.3µM* | -1%
O=C1CCC2(CC1)NC(=O)N(c1ccccc1)N2 | 1% | i | ? | 24% | i | 8.2µM*
NC(=O)CSc1nc(C23CC4CC(CC(C4)C2)C3)nc2ccccc12 | 3% | i | -2% | ? | i | -1%
Cc1cc(C(=O)COc2ccccc2C(N)=O)c(C)n1CC1CCCO1 (stereo not drawn) | 0% | i | ? | 12% | 4.6µM* | ?
SMILES | SW480 rerep | KB-3-1 tox | HT1080NT lethal | MCF10A rereplic | KB-V1 MDR tox | HT1080 IDH1KD tx
Cc1ccc(S(=O)(=O)N(C)C)cc1NC(=S)NC(C)CCC(C)C (stereo not drawn) | ? | i | -6% | 16% | ? | -3%
CN(C)C1(CNC(=O)c2cccc(S(=O)(=O)NCc3ccccc3)c2)CCCCC1 | 0% | i | -6% | 9% | i | ?
O=C(CCN1CCOCC1)c1ccc(Cl)cc1 | 20% | i | -12% | 7.3µM* | i | -4%
CC1CCC(C(C)C)C(OC(=O)COC(=O)c2cc(O)ccc2N)C1 (stereo not drawn) | 26µM* | i | ? | 23µM* | i | ?
CCOc1cc(NC(=O)CCl)c(OCC)cc1NC(=O)CCl | 3.3µM* | 21µM* | ? | 6.5µM* | ? | ?
O=C(O)C1CC=CCC1C(=O)Nc1ccc(S(=O)(=O)N2CCCc3ccccc32)cc1 (stereo not drawn) | 8% | ? | ? | ? | i | 5.6µM*
CCOC(=O)Nc1ccc2c(c1)C(=NNC(N)=S)c1ccccc1-2 | ? | ? | ? | ? | 23µM* | ?
Cc1ccc(OCC(=O)Nc2ccc3nc(SCC(=O)N4CCc5ccccc54)sc3c2)cc1 | . | i | . | . | i | .
O=c1[nH]c(/C=C/c2ccccc2OC(F)F)nc2c1cnn2-c1ccccc1 | ? | i | 18µM* | 15µM* | i | ?
CCOC(=O)Cc1ccc(NC(=O)NCc2c(-n3cccc3)sc3c2CCCC3)cc1 | . | i | . | . | i | .
O=C(CSc1nnc(Nc2ccccc2)s1)NC1CCS(=O)(=O)C1 (stereo not drawn) | -16% | i | 3% | -10% | ? | 12%
CCCNc1c(NS(=O)(=O)c2ccc(C3CCCCC3)cc2)c(=O)oc2ccccc12 | ? | i | -5% | 12µM* | i | -2%
CCCSc1nc(=S)n(Cc2ccccc2)c(C)c1C(C)=O | 2% | i | -8% | 2% | i | -9%
Brc1ccccc1-c1nnc(CSc2nncn2-c2ccccc2)o1 | 2% | i | -2% | 9% | i | 1%
CCOC(=O)CSc1nc2ccccc2c(=O)n1CCN1CCOCC1 | -1% | i | 6% | -2% | 13µM* | 1%
Cc1ccc(S(=O)(=O)Nc2ccccc2CNc2cccc(C)n2)cc1 | 70% | i | -8% | 5% | 5.8µM* | 1%
COc1cc(/C=N/Nc2nc(C)nc3c2cnn3-c2ccccc2)ccc1O | 15µM* | ? | ? | ? | 8.2µM* | ?
O=C(Nc1nnc(SCc2cccc(F)c2)s1)c1ccco1 | -76% | i | 2% | 0.29µM* | i | 4%
CCOc1cc(CNC(=O)Cn2c(-c3cccs3)cc3cc(F)ccc32)ccc1OC | . | i | . | . | 12µM* | .
